# Assay outcomes from PubChem BioAssay.
# Cruzain noTriton = cruzain (T. cruzi) inhibition without detergent | P25779 | purified cruzain, Z-FR-AMC fluorescence, no detergent | Potency, µM, inactives show max response, negative = inhibition, usual class: inhibitors | hit rate 2.3% among 200,000;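 note: plate controls were enzyme without inhibitor for no effect and buffer without enzyme for full effect; nearly all actives have a fitted effect of over 40% in size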
# Target sequence (P25779 123-467 limits assumed): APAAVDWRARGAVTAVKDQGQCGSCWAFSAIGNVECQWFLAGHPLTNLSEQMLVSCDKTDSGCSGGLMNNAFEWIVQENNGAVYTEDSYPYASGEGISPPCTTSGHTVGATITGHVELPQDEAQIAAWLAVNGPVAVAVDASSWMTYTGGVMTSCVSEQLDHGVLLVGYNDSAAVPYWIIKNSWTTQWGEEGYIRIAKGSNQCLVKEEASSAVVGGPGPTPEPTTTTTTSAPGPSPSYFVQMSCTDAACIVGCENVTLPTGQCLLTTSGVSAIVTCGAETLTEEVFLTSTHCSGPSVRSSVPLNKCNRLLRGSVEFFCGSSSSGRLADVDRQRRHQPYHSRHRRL
#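 Detergent-free condition (0.00005% Triton X-100) in acetate buffer pH 5.5 with DTT. 1.5 nM enzyme and compound were pre-mixed 15 min, then 2 uM Z-FR-AMC substrate added; reaction progress from fluorescence change between first and third reads (60 s).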
# Cruzain inh Det = blocks cruzain activity in presence of Triton detergent | purified cruzain, Z-FR-AMC fluorescence, 0.01% Triton | Potency, µM, inactives show max response, negative = inhibition, actives largely listed as inhibitors | hit rate 0.43% among 200,000 | AID 1478;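 note: plate controls were neutral wells for no effect and buffer without enzyme for full effect; nearly all actives have a fitted effect of over 40% in size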
#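 Compounds were screened in titration against cruzain (1.5 nM) with 0.01% Triton X-100 to counter colloidal aggregation. Activity was the AMC fluorescence increase over 60 s after adding 2 uM Z-FR-AMC at pH 5.5.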
# * hit, by the source's call; ? = inconclusive; ! = repeats disagree. Rows were chosen to be rich in hits. Some 2.4% of all compounds tested hit in one or more screens of this group. Calls come from the whole dose curve; as a rule, active = well fitted curve in the direction sought with a large enough effect; inconclusive = small, poorly fitted or top-dose-only effect, or another doubt; inactive = no such curve, though single readings can be large; an effect the other way counts as inactive or inconclusive. Potency is the fitted concentration of half-maximal effect.
SMILES,Cruzain noTriton,Cruzain inh Det
O=C(CSc1nc2c(oc3ccccc32)c(=O)n1-c1ccccc1F)Nc1ccccc1,-25%,-1%
CCCC(=O)Nc1ccc2nc(SCc3ccc(C)cc3)sc2c1,13%,3%
NS(=O)(=O)c1cc(Br)c(N=Nc2ccc(O)c3ncccc23)c(Br)c1,-5%,6%
O=C(c1ccncc1)N1CCC2(CC1)CN(Cc1cc(C(F)(F)F)cc(C(F)(F)F)c1)C2,6%,3%
c1ccc2c([C@@H]3CCN(CCN4CCOCC4)C3)c[nH]c2c1,3%,0%
CCOC(=O)C1=C(C)Nc2sc(C(=O)c3ccc(OC)cc3)c(N)c2C1c1ccc(C(=O)OC)cc1 (stereo not drawn),32µM*,-3%
CN(C)C(=O)COc1ccc2cc(-c3ccccc3)c(=O)oc2c1,?,28µM*
Cn1c(N)c(C(=O)COC(=O)c2cc(-c3ccccc3)nc3ccccc23)c(=O)n(Cc2ccccc2)c1=O,13µM*,0%
O=C(Cn1nnc(-c2ccccc2Cl)n1)N/N=C/c1ccc(-c2cccc(Cl)c2)o1,32µM*,-4%
O=C(/C=C/c1ccc(Br)cc1)c1ccc(NC2=NCCCS2)cc1,?,-17%
COC(=O)c1c(N)n(-c2cc(Cl)cc(Cl)c2)c2nc3ccccc3nc12,-3%,-3%
CCN1CCCC1Cn1c(-c2ccccc2)nc2c(NCCOC)nc(C)nc21 (stereo not drawn),-7%,-11%
CCOC(=O)c1[nH]c(C)c(CCC(=O)Nc2ccc(N(CC)CC)cc2C)c1C,-18%,4%
COc1ccc(C)cc1S(=O)(=O)N(CC(=O)Nc1cccc([N+](=O)[O-])c1)c1ccc(C)c(C)c1,32µM*,-6%
c1ccc2c(c1)[nH]c1ccccc12,0%,-6%
N#C/C(=C\c1c[nH]c2ccccc12)C(=O)Nc1ncc(Cc2ccc(Cl)cc2Cl)s1,7.9µM*,-1%
CCOc1ccc(OCC)c(NC(=O)Cn2nc(CC)n3c(cc4sccc43)c2=O)c1,6%,1%
CCC1CCc2nc3sc(C(=O)Nc4cccc(C(F)(F)F)c4)c(N)c3cc2C1 (stereo not drawn),-34%,-3%
Nc1c(C(=O)Nc2ccc(Cl)cc2F)sc2nc(-c3cccs3)ccc12,25µM*,-11%
CSc1ccc(CCNC(=O)NCc2noc3ccccc23)cc1,-5%,-5%
CCc1ccc(NCc2cc3cc4c(cc3n(CC(=O)Nc3ccc(C)cc3)c2=O)OCO4)cc1,-22%,-3%
CCc1c(C)sc(NC(=O)c2cc3nc(-c4ccc(OC)cc4)cc(C(F)(F)F)n3n2)c1C(=O)OC,-2%,0%
CCOc1ccc(CN2C(=O)c3ccccc3Sc3ccc(C(=O)NC4CCC(C)CC4)cc32)cc1 (stereo not drawn),5µM*,-5%
CCOC(=O)c1cc(-c2ccccc2)n(-c2cccc(C(=O)Nc3cccc(SC)c3)c2)c1C,10µM*,1%
Cc1cc(N)n2nc(-c3ccccc3)cc2n1,1%,-4%
SMILES,Cruzain noTriton,Cruzain inh Det
Cc1cccc(CCNC(=O)CN(c2ccc(C(C)C)cc2)S(=O)(=O)c2c(C)nn(C)c2C)c1,?,-3%
COc1ccc(S(=O)(=O)c2c(C(=O)c3ccc(C)c(C)c3)cnc3ccc(F)cc23)cc1,13µM*,-3%
Cc1cccc(N(C)S(=O)(=O)c2nnc(NC(=O)c3cccs3)s2)c1,0%,-1%
Cc1nc(C(=O)Nc2cccc(Cl)c2Cl)nn1-c1cc(OC(C)C)c(Cl)cc1Cl,?,-2%
COC(=O)c1cc2c(=O)n3ccccc3nc2n(C)c1=N,?,11µM*
C=CCn1c(=NC(=O)c2sc3ccccc3c2Cl)sc2cc(S(N)(=O)=O)ccc21,20µM*,-26%
COCC(=O)N1CCCc2ccccc21,-10%,8%
CCC(Sc1ncc(S(=O)(=O)c2ccc(Cl)cc2)c(=O)[nH]1)C(=O)Nc1ccc(OC)cc1 (stereo not drawn),10%,-9%
O=C(O)[C@H]1C[C@@H](CP(=O)(O)O)CCN1,6%,4%
O=S(=O)(c1cccc(-c2nc3ccccc3s2)c1)N1CCCC1,6%,-7%
O=S(=O)(Nc1nc2ccccc2nc1Nc1ccc2c(c1)OCCO2)c1cccs1,25µM*,-5%
Cc1sc(NC(=O)/C=C/C(=O)O)c(C(N)=O)c1-c1ccc(C(C)(C)C)cc1,-2%,-8%
O=C(CN1CCN(Cc2ccccc2Cl)C1=O)NCc1ccccc1Cl,-4%,-6%
CCOc1ccc(NC(=O)CSc2nc(C)cc(C)n2)cc1,1%,2%
O=C(CSc1oc(-c2ccc(F)cc2)nc1S(=O)(=O)c1ccccc1)c1ccc(Cl)cc1,32µM*,-5%
COc1ccccc1-c1cn(S(=O)(=O)c2ccc(C)cc2)nc1N,10µM*,-3%
COc1cccc(Nc2sc(C(=O)c3ccc(Cl)cc3)c(N)c2C(=O)NCc2ccc(C)cc2)c1,?,0%
CC1CC(C)CN(C2CCN(Cc3cccnc3)CC2)C1 (stereo not drawn),4%,4%
CC(C)C[C@H](NC(=O)OC(C)(C)C)c1nnc(SCc2ccccc2)o1,12%,-2%
